According to the supplement of paper PMC10849652:
About 7,900 targets were measured; listed, in parts, are those with a hit and a random draw of the rest. About 0.6% of all pairs of compound and target were hits.

Legend:
Experiment in all cases: log2 fold change, soluble protein after heating vs DMSO (PISA); higher = thermal stabilisation; K562 cells, 10 uM, 30 min; active = over 0.2 and 3.5 SD of the protein, either way, in both replicates (recomputed)
[1] = compound: CC1=C(C=C(C=C1)NC(=O)C2=CC(=CC=C2)C(C)(C)C#N)NC3=CC4=C(C=C3)N=CN(C4=O)C
How it was run: (§1)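 Aliquots of K562 cells (2×10^6 cells/mL) treated with 10 μM compound for 30 min were heated for 3 min over 48°C-58°C. After pooling and extraction in PBS with 0.5% NP-40 at 4°C, soluble protein from a 21,000xg, 90 min spin was quantified by TMTpro 16plex LC-MS/MS with channel sums equalised. Thermal stability is expressed against control samples, from duplicates, as a log2 fold change.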

[2] = compound: CC1=C(C=C(C=C1)NC(=O)C2=CC(=CC=C2)N(C)C)NC(=O)C3=CC=C(C=C3)O
How it was run: as §1

[3] = compound: CC1=CC=C(C=C1)SC2=C3C=C(SC3=CN=C2)C(=O)N
How it was run: as §1

[4] = compound: CC1=NC(=CC=C1)C2=C(N=C(N2)C(C)(C)C)C3=CC4=NC=CN=C4C=C3
How it was run: as §1

[5] = compound: CCCCN(Cc1ccc(C(=O)NO)cc1)C(=O)Nc1ccccc1 [Nexturastat A]
How it was run: as §1

[6] = compound: CCCS(=O)(=O)Nc1ccc(F)c(C(=O)c2c[nH]c3ncc(-c4ccc(Cl)cc4)cc23)c1F [vemurafenib]
How it was run: as §1

[7] = compound: CCCS(=O)(=O)Nc1ccc(F)c(C(=O)c2c[nH]c3ncc(Cl)cc23)c1F
How it was run: as §1

[8] = compound: CCCc1cc(C)[nH]c(=O)c1CNC(=O)c1cc(-c2ccnc(N3CCN(C)CC3)c2)cc2c1cnn2C(C)C
How it was run: as §1

[9] = compound: CCN(CC)Cc1ccc2cc(COC(=O)Nc3ccc(C(=O)NO)cc3)ccc2c1 [givinostat]
How it was run: as §1

[10] = compound: CCN(CCCOc1ccc2c(Nc3cc(CC(=O)Nc4cccc(F)c4)[nH]n3)ncnc2c1)CCOP(=O)(O)O [barasertib]
How it was run: as §1

Measured: log2 fold change

GLCCI1 (UniProt Q86VQ1)
inactive: [1] 0.037 | [2] 0.104 | [3] -0.029 | [4] 0.028 | [5] 0 | [6] -0.007 | [7] -0.035 | [8] 0.033 | [9] 0.045 | [10] -0.075

GPAT4 (UniProt Q86UL3)
inactive: [1] 0.05 | [2] -0.004 | [3] 0.014 | [4] -0.004 | [5] -0.004 | [6] 0.036 | [7] 0.027 | [8] 0.019 | [9] -0.024 | [10] 0.027

H2AFX (UniProt P16104)
inactive: [1] -0.088 | [2] -0.006 | [3] -0.231 | [4] -0.073 | [5] 0.754 | [6] -0.232 | [7] 0.329 | [8] 0.1 | [9] 0.328 | [10] -0.11

FEN1 (UniProt P39748)
Chain of UniProt P39748 (P39748 whole entry, looked up): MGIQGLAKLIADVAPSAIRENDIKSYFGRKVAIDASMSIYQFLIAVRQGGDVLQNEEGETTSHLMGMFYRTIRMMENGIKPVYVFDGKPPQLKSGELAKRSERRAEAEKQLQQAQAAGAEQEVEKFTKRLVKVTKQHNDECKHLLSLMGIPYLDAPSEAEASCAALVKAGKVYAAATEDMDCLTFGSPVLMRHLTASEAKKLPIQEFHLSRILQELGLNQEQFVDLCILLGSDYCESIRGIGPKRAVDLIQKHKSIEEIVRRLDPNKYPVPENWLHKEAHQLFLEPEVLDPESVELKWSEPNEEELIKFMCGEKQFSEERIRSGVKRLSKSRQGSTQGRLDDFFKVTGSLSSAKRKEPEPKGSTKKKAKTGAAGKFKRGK
inactive: [1] 0.018 | [2] -0.08 | [3] 0.045 | [4] 0.057 | [5] -0.194 | [6] 0.121 | [7] 0.022 | [8] -0.03 | [9] 0.096 | [10] 0.088

GYG1 (UniProt P46976)
Chain of UniProt P46976 (P46976 whole entry, looked up): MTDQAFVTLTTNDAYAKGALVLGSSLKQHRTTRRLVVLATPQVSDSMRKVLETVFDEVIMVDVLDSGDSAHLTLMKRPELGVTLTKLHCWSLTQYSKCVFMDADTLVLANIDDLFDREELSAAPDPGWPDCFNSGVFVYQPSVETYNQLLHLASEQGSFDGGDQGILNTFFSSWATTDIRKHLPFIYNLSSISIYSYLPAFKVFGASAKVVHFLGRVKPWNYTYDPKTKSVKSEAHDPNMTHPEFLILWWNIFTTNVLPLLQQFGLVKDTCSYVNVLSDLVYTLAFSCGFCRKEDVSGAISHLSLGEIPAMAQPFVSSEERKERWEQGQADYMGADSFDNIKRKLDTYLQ
inactive: [1] 0.209 | [2] 0.035 | [3] -0.041 | [4] -0.029 | [5] 0.146 | [6] 0.014 | [7] 0.046 | [8] 0.101 | [9] 0.027 | [10] -0.037

GSK3B isoform 2 (UniProt P49841)
Chain of UniProt P49841 (P49841 whole entry, looked up): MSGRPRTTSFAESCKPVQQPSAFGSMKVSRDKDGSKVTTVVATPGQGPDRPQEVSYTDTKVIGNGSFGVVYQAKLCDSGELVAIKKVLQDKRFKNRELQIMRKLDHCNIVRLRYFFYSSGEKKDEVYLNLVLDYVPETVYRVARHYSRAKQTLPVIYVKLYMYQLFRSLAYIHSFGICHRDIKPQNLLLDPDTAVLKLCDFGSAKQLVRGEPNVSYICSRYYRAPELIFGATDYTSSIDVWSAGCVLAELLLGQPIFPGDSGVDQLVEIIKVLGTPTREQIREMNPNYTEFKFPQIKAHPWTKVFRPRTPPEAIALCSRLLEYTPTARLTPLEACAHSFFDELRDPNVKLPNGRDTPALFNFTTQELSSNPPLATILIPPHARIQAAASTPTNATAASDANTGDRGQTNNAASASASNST
inactive: [1] 0.015 | [2] -0.022 | [3] 0.044 | [4] 0.034 | [5] 0.003 | [6] -0.008 | [7] -0.018 | [8] -0.066 | [9] -0.07 | [10] -0.017

FBXO42 (UniProt Q6P3S6)
inactive: [1] -0.033 | [2] 0.164 | [3] -0.038 | [4] 0.04 | [5] -0.072 | [6] -0.086 | [7] 0.083 | [8] -0.025 | [9] 0.09 | [10] 0.015

FERMT3 (UniProt Q86UX7)
inactive: [1] 0.019 | [2] -0.024 | [3] 0.037 | [4] 0.054 | [5] -0.013 | [6] 0.036 | [7] 0.083 | [8] 0.03 | [9] 0.048 | [10] 0.019

GEMIN6 (UniProt Q8WXD5)
inactive: [1] -0.049 | [2] -0.05 | [3] 0.014 | [4] 0.015 | [5] 0.134 | [6] 0.073 | [7] -0.001 | [8] 0.008 | [9] -0.088 | [10] -0.053

HNRNPH2 (UniProt P55795)
inactive: [1] 0.064 | [2] -0.027 | [3] 0.079 | [4] 0.058 | [5] 0.044 | [6] 0.048 | [7] 0.208 | [8] 0.095 | [9] 0.109 | [10] 0.014

HNRNPUL2 (UniProt Q1KMD3)
inactive: [1] 0.009 | [2] 0.008 | [3] -0.074 | [4] -0.032 | [5] 0.109 | [6] -0.047 | [7] -0.027 | [8] -0.002 | [9] 0.047 | [10] -0.027

IDI1 isoform 2 (UniProt Q13907)
inactive: [1] -0.017 | [2] -0.007 | [3] -0.015 | [4] 0.003 | [5] -0.082 | [6] 0.005 | [7] -0.029 | [8] -0.185 | [9] -0.219 | [10] 0.024

GNAS (UniProt Q5JWF2)
Chain of UniProt Q5JWF2 (Q5JWF2 whole entry, looked up): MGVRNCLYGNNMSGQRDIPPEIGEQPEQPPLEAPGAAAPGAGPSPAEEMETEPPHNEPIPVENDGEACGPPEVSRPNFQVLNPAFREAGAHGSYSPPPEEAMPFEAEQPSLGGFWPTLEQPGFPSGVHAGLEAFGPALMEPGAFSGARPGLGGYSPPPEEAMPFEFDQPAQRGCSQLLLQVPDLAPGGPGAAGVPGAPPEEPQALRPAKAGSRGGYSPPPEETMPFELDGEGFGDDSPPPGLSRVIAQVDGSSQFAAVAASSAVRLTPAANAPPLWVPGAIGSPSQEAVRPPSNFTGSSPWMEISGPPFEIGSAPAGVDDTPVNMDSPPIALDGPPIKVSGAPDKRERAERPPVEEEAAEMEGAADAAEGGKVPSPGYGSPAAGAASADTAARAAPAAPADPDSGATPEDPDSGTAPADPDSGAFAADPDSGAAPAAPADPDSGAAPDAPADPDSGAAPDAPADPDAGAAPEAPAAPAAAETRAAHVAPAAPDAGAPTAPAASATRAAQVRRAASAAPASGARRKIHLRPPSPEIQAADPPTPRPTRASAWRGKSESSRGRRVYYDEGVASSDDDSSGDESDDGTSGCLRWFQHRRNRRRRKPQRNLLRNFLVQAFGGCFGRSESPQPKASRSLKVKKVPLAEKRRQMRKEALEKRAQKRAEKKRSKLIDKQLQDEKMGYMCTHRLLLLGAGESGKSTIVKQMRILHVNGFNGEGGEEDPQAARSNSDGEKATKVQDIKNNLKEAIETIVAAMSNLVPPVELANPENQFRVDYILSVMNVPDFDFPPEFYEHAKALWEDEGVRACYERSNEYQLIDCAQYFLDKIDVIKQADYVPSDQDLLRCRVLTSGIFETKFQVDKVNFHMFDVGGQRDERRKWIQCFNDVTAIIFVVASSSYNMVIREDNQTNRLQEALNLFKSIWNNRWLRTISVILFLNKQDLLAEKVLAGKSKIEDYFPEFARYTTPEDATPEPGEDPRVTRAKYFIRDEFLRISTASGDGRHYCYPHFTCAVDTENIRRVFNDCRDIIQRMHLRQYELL
inactive: [1] 0.105 | [2] -0.043 | [3] -0.014 | [4] -0.027 | [5] -0.01 | [6] 0.034 | [7] -0.027 | [8] 0.067 | [9] -0.036 | [10] -0.011

HMGN2 (UniProt P05204)
inactive: [1] 0.115 | [2] 0.097 | [3] -0.038 | [4] 0.047 | [5] -0.016 | [6] 0.032 | [7] -0.058 | [8] -0.078 | [9] -0.019 | [10] 0.047

HNRNPK isoform 2 (UniProt P61978)
inactive: [1] 0.034 | [2] 0.004 | [3] -0.003 | [4] 0.075 | [5] 0.022 | [6] 0.048 | [7] 0.048 | [8] -0.031 | [9] 0.063 | [10] 0.024

HDAC6 (UniProt Q9UBN7)
Chain of UniProt Q9UBN7 (Q9UBN7 whole entry, looked up): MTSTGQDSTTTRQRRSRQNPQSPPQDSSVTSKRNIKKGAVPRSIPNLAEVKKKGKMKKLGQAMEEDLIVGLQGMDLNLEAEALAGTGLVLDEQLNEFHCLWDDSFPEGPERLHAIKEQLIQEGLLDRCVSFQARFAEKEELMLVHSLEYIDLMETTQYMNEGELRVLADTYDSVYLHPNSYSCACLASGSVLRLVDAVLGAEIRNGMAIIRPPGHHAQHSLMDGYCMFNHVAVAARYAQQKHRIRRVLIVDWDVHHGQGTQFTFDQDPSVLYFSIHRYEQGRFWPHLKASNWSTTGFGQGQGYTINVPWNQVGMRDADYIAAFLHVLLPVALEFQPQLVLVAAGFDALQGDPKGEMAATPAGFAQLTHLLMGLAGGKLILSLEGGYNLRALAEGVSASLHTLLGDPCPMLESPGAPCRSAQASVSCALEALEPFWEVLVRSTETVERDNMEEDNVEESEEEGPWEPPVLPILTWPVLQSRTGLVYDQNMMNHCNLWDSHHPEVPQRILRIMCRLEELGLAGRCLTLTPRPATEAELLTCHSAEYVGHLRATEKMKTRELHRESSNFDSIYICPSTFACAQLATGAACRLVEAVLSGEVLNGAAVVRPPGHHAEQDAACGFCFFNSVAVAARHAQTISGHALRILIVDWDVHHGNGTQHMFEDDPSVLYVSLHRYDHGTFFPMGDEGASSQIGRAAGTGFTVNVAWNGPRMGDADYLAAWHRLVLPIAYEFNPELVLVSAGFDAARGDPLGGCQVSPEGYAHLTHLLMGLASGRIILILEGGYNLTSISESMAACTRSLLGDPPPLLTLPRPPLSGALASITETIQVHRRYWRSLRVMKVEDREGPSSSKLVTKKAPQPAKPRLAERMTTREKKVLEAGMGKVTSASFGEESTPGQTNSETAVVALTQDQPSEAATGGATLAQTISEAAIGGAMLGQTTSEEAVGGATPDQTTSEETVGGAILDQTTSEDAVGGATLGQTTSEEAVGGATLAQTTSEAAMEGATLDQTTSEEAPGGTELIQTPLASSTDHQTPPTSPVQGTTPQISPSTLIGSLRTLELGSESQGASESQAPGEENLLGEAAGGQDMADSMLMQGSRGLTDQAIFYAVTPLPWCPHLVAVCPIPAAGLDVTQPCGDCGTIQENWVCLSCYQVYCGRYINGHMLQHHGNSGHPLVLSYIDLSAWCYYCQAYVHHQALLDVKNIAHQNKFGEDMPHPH
inactive: [1] 0.016 | [2] -0.041 | [3] 0.022 | [4] -0.091 | [6] 0.004 | [7] -0.018 | [8] -0.015 | [10] 0
active: [5] 0.522 | [9] 1.03

GMEB1 (UniProt Q9Y692)
Chain of UniProt Q9Y692 (Q9Y692 whole entry, looked up): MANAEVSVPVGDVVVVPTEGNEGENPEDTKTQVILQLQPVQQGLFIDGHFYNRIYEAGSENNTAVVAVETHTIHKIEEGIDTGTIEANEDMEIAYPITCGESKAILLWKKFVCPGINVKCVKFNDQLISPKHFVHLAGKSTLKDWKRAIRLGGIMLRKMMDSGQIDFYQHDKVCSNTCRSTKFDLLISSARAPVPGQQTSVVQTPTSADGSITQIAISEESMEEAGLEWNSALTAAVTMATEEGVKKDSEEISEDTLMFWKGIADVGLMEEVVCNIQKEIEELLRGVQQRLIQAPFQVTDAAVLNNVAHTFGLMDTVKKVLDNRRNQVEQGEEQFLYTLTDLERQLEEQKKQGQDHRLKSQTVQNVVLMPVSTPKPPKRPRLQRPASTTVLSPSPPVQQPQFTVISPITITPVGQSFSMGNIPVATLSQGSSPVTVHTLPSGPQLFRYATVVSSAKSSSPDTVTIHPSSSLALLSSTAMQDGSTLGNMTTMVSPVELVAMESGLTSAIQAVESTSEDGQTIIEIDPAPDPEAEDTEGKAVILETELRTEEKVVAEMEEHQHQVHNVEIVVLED
inactive: [1] 0.088 | [2] 0.041 | [3] 0.04 | [4] 0.014 | [5] -0.041 | [6] -0.048 | [7] 0.154 | [8] 0.047 | [9] 0.058 | [10] 0.008

FBXO6 (UniProt Q9NRD1)
inactive: [1] 0.006 | [2] 0.006 | [3] 0.048 | [4] 0.026 | [5] -0.04 | [6] 0.044 | [7] 0.014 | [8] -0.01 | [9] -0.093 | [10] -0.008

GABARAPL2 (UniProt P60520)
Chain of UniProt P60520 (P60520 whole entry, looked up): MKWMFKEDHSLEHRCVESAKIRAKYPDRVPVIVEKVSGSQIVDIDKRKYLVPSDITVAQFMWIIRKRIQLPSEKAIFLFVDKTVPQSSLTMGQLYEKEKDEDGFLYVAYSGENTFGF
inactive: [1] -0.01 | [2] 0.023 | [3] 0.067 | [4] 0.188 | [5] -0.122 | [6] 0.026 | [7] 0.051 | [8] -0.03 | [9] 0.03 | [10] 0.007

HNRNPH1 (UniProt P31943)
inactive: [1] 0.077 | [2] -0.044 | [3] 0.005 | [4] 0.047 | [5] 0.201 | [6] 0.086 | [7] 0.144 | [8] 0.029 | [9] 0.115 | [10] 0.05

HDDC2 (UniProt Q7Z4H3)
inactive: [1] 0.009 | [2] -0.03 | [3] 0.014 | [4] 0.029 | [5] -0.139 | [6] 0.004 | [7] 0.034 | [8] -0.018 | [9] -0.067 | [10] -0.022

HIST2H2BF isoform 2 (UniProt Q5QNW6)
inactive: [1] -0.094 | [2] -0.034 | [3] -0.202 | [4] -0.009 | [6] -0.284 | [7] 0.529 | [8] 0.1 | [9] 0.331 | [10] -0.157
active: [5] 0.78

GINS2 (UniProt Q9Y248)
inactive: [1] 0.136 | [2] -0.168 | [3] 0.099 | [4] 0.147 | [5] 0.174 | [6] 0.102 | [7] 0.029 | [8] 0.021 | [9] -0.038 | [10] 0.053

HDAC7 isoform 5 (UniProt Q8WUI4)
Chain of UniProt Q8WUI4 (Q8WUI4 whole entry, looked up): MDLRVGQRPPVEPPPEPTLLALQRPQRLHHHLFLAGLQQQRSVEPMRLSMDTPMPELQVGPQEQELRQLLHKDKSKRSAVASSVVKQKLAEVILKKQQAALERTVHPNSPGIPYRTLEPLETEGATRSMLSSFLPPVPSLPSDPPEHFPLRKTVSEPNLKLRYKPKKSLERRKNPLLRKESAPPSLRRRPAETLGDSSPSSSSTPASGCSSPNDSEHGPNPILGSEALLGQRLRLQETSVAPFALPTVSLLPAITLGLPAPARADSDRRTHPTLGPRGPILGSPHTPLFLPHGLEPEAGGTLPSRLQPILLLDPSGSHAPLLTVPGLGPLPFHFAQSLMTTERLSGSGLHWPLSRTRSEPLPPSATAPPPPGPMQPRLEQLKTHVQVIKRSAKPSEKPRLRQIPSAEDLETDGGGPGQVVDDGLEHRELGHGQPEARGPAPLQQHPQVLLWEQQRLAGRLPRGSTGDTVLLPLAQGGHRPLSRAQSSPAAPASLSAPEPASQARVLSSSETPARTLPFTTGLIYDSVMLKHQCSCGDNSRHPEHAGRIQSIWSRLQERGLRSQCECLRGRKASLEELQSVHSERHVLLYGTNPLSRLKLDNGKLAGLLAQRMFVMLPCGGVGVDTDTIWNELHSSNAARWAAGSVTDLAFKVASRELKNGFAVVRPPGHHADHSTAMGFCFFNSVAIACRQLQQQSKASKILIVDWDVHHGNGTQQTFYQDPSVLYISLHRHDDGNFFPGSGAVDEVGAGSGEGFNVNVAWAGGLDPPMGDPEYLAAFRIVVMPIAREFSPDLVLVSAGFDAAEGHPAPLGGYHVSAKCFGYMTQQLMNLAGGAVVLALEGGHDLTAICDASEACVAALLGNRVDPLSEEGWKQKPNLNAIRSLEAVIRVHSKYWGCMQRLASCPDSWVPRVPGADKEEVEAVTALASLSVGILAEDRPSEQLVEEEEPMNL
inactive: [1] -0.01 | [2] 0.028 | [3] -0.043 | [4] -0.002 | [5] 0.108 | [6] 0 | [7] -0.009 | [8] -0.014 | [10] 0

GTF2A1 (UniProt P52655)
inactive: [1] -0.086 | [2] -0.05 | [3] -0.023 | [4] -0.006 | [5] 0.077 | [6] 0.005 | [7] -0.057 | [8] -0.011 | [9] -0.01 | [10] 0.021

HPCAL1 (UniProt P37235)
inactive: [1] -0.022 | [2] 0.012 | [3] 0.048 | [4] 0.032 | [5] -0.092 | [6] -0.017 | [7] 0.005 | [8] -0.076 | [9] -0.041 | [10] 0.019

HNRNPC isoform 2 (UniProt P07910)
inactive: [1] 0.276 | [2] -0.074 | [3] -0.349 | [4] -0.045 | [5] 0.449 | [6] -0.055 | [7] -0.191 | [8] 0.028 | [9] 0.241 | [10] -0.095
